Shown are actives, neighbours in structure and some others; about 9% of the full set was active somewhere.
JMJD2A Tudor = blocks the human JMJD2A Tudor domain; O75164; AlphaScreen JMJD2A-Tudor / H3K4me3 peptide binding; Potency, µM (doses to about 114 µM), for inactives: at the top dose activity change, negative = inhibition, hits mostly inhibitors; 4.4% of 390,000 active; AID 504339; also: % is scaled to controls: 0 for no effect and ±100 for the full control effect; nearly all actives have a fitted effect of over 50% in size
PLK1 PBD inh = inhibitors of human PLK1 polo-box domain binding. P53350. Plk1 PBD binding of FITC phosphopeptide, fluorescence polarization. Potency, µM, inactives show max response, negative = inhibition, hits mostly inhibitors. 2.8% of 360,000 active; also: series mostly up to about 57 µM; % is scaled to controls: 0 for no effect and ±100 for the full control effect; nearly all actives have a fitted effect of over 65% in size
Target sequence (P53350 whole entry, looked up, the tested form may be a part): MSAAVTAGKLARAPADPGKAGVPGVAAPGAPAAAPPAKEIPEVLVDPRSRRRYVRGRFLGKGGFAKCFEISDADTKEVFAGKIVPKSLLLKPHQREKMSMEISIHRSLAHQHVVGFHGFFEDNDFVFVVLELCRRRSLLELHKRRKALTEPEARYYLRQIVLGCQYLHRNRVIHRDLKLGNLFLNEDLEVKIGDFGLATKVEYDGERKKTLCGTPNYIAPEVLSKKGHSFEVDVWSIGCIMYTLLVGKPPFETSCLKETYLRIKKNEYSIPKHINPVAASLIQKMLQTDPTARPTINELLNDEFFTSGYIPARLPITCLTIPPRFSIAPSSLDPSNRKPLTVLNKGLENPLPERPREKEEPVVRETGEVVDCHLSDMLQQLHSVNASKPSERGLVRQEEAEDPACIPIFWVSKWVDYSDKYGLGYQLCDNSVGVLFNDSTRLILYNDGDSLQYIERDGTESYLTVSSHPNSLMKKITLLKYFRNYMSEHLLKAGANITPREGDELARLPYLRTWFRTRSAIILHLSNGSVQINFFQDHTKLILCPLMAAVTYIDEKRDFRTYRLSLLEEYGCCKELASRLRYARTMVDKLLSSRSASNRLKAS
12-LOX inh = blocks human arachidonate 12S-lipoxygenase | AID 1671190 | 1.1% of 580,000 active | purified 12hLO, xylenol orange hydroperoxide absorbance | Potency, µM (titrated, usually from 108 µM), without a hit: at the highest dose activity change, negative = inhibition, hits mostly inhibitors | P18054; also: % is scaled to controls: 0 for no effect and ±100 for the full control effect
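Purified human 12hLO at 150 nM in 25 mM Hepes, 0.01% Triton X-100, pH 7.0, preincubated 15 min at room temperature with compound. Reaction started with 40 uM arachidonic acid, 30 min at room temperature. Hydroperoxide measured by Fe-xylenol orange, 573/405 nm absorbance ratio.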
HP1b binding inh = blocks HP1-beta chromodomain binding to methylated histone tails; Potency, µM (doses to about 114 µM), inactives show at the top dose activity change, negative = inhibition, hits mostly inhibitors; AlphaScreen HP1-beta / biotin-H3K9me3 peptide binding; AID 540317; 0.56% of 390,000 active; also: nearly all actives have a fitted effect of over 70% in size
Target sequence (P83916 whole entry, looked up): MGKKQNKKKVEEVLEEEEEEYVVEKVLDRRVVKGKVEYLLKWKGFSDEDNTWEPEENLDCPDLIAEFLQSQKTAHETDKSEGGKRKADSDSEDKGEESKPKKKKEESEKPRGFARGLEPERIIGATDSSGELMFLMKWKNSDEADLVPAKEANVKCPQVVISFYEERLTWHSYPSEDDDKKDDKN
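HP1-beta protein (50 nM final) preincubated 30 min at room temperature with biotinylated H3(1-18)K9me3 peptide (50 nM) in PBS pH 7.4, 0.01% Tween-20, then compound added for 30 min. AlphaScreen streptavidin donor/nickel chelate acceptor beads (10 ug/mL final), 30 min dark, luminescence read.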
BAZ2B block = inhibitors of human BAZ2B bromodomain. AID 504333. 4.4% of 360,000 active. Potency, µM (titrated, usually from 114 µM), for the others: at the highest dose activity change, negative = inhibition, hits mostly inhibitors. Q9UIF8. AlphaScreen BAZ2B-H3K14Ac peptide displacement; also: % is scaled to controls: 0 for no effect and ±100 for the full control effect; nearly all actives have a fitted effect of over 60% in size
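Protein-peptide AlphaScreen: BAZ2B 50 nM, b-H3K14Ac 50 nM, 1x PBS pH 7.4 + 0.01% Tween-20. Preincubation 30 min RT; cpd 30 min RT (top 110 uM); beads 20 min RT, light-protected.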
G9a block = inhibitors of human histone lysine methyltransferase G9a. Q96KQ7. G9a H3K9 monomethylation, AlphaScreen, 2 h. 8.8% of 350,000 active. Potency, µM (titrated, usually from 102 µM), without a hit: top-dose activity, negative = inhibition, actives largely listed as inhibitors. AID 504332; also: % is scaled to controls: 0 for no effect and ±100 for the full control effect; nearly all actives have a fitted effect of over 75% in size
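Signal arises when biotinylated H3K9 peptide, once monomethylated, bridges streptavidin donor and antibody-captured acceptor beads. Enzyme at 20 nM was preincubated 15 min with test compounds; peptide 500 nM and SAM 20 uM then reacted for 2 h.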
An asterisk follows results filed as active; ? = inconclusive; . = no result given; ! = not confirmed by another sample; [ ] = another dose, or the depositor's remark. Calls follow the shape of the dose curve; as a rule, active = well fitted curve in the direction sought with a large enough effect; inconclusive = small, poorly fitted or top-dose-only effect, or another doubt; inactive = no such curve, though single readings can be large; an effect the other way counts as inactive or inconclusive. Potency is read from the fitted curve at half-maximal effect.

SMILES | JMJD2A Tudor | PLK1 PBD inh | 12-LOX inh | HP1b binding inh | BAZ2B block | G9a block
COc1ccc(C)cc1NC(=O)C(OC(=O)Cn1cnc2c1c(=O)n(C)c(=O)n2C)c1ccccc1 (stereo not drawn) | -15.2% | -4.6% | -21.8% | 12.7% | 7.2% | 15.6%[0.501 µM]
O=C1OCCN1S(=O)(=O)Nc1ccccc1 | 79.4µM* | -6.6% | ? | 23.7% | -36.3% | 44.7µM*
O=C(O)Cc1ccc(CCNS(=O)(=O)c2ccc(Cl)cc2)cc1 | . | . | -9.0%[22.9 µM] | . | . | -39.3%[12.7 µM]
O=c1c2c3nc4ccccc4nc3n(Cc3ccccc3)c2ncn1Cc1ccco1 | -29.7% | -27.2% | ? | 12.0% | 50.1µM* | ?
CCNC(=O)CCSc1nc(C)cc(C)n1 | ? | -6.3% | ? | 9.8% | -0.4% | 3.55µM*
O=C(c1ccccc1OC(F)F)N1CCN(S(=O)(=O)c2ccc3c(c2)OCCCO3)CC1 | -8.8% | -15.8% | 8.1% | 18.9% | 6.0% | 24.3%[12.7 µM]
CCN1CCN(C(c2ccc(SC)cc2)c2c(O)cc(C)n(Cc3ccco3)c2=O)CC1 (stereo not drawn) | 79.4µM* | . | ? | -13.3%[57 µM] | -13.1% | ?
Cc1csc(Nc2ccccc2)[n+]1-c1ccccc1 | 22.4µM* | -15.7% | -19.0% | 28.2µM* | 44.7µM* | 10µM*
CCC(=O)Nc1ccc(-c2nnc(SCC(=O)Nc3nccs3)n2C)cc1 | 89.1µM* | -8.3% | -7.8% | 26.9% | -5.4% | 39.8µM*
O=C(COc1ccccc1)NC(=S)Nc1cccc2c(O)cccc12 | . | -0.6% | 44.7µM* | . | . | .
CCN(CC)S(=O)(=O)c1cc(NC(=O)c2ccc3c(c2)NC(=O)C(C)S3)ccc1C (stereo not drawn) | -30.1% | 8.44µM* | ? | ? | -2.2% | 1µM*
O=C(C[n+]1ccccc1)c1ccc(NC(=O)c2ccccc2)cc1 | ? | -14.4% | ? | 15.8% | -12.3% | 15.8µM*
CCOC(=O)c1c(C)nc2ccccc2c1C | -25.3% | -1.8% | ? | 16.5% | -6.4% | ?
Cc1cccc(-c2nc3c(c(SCC(=O)N4CCOCC4)n2)Cc2c(CO)cnc(C)c2O3)c1 | ? | -26.5% | . | 36.6% | ? | 44.7µM*
Cc1cc(O)c(C(c2cccc(F)c2)N2CCC(C)CC2)c(=O)n1Cc1ccco1 (stereo not drawn) | -29.2% | . | -20.8% | 14.7%[57 µM] | -13.0% | -42.4%[59 µM]
O=C1O[C@H](CN2CCOCC2)CN1/N=C\c1ccc([N+](=O)[O-])o1 | . | . | . | . | . | 1.8%[5.15 µM]
N#CC1=C(N)Oc2ccc3ccccc3c2C1c1cccnc1 (stereo not drawn) | -18.5% | -3.7% | 9.0% | 30.6% | -38.4% | 44.7µM*
CC1CCN(C(=O)C2CCN(C(=O)N3CC4CC(C3)[C@H]3CCCC(=O)N3C4)CC2)CC1 (stereo partly drawn) | . | . | 28.6% | . | . | .
COc1cc2c(cc1OC)C1CCC3=C([C@H](C)OC3=O)N1CC2 (stereo partly drawn) | . | . | 296.2% | . | . | .
CCCCCCCCN1C(=O)[C@@H](CC(=O)N2CCC(c3ccccc3)CC2)C[C@@]2(C(=O)OC)C1=C[C@H](C1CCCC1)O[C@@H]2C | . | . | -9.8% | . | . | .
CCOC(=O)c1ccc(S(=O)(=O)N2CC(=O)Nc3ccccc32)cc1 | -19.1% | ? | ? | 5.2% | 3.0% | 10µM*
Cc1cc(C)c(OCCN2C(=O)NC(C)(C)C2=O)c(Cl)c1 | -2.1% | 1.4% | -19.5% | 49.7% | 7.3% | -43.5%
N#Cc1ccc(C[C@H](C(=O)O)N2C(=O)c3ccc(C(=O)O)cc3C2=O)cc1 | -26.9% | . | . | . | -5.1% | -4.5%[12.7 µM]
Cc1onc(-c2cnn(C)c2NCCc2ccccc2)c1C(=O)N1CCC(c2ccccc2)CC1 | . | . | 2.5% | . | . | .
COCCn1c(SCC(=O)Nc2cccc(F)c2)nc2c([nH]c3ccccc32)c1=O | -4.2% | -0.4% | ? | 15.5% | -3.4% | 69.5%
SMILES | JMJD2A Tudor | PLK1 PBD inh | 12-LOX inh | HP1b binding inh | BAZ2B block | G9a block
O=C(NC[C@H]1Cn2c(-c3ccc(F)cc3)cnc2CO1)c1cnccn1 | . | . | 18.8%[176 µM] | . | . | .
O=C1C(=O)N(C2CCS(=O)(=O)C2)C(c2cccc(O)c2)/C1=C(/O)c1ccc(Cl)cc1 (stereo not drawn) | ? | -8.6% | ? | -2.1% | 79.4µM* | 31.6µM*
COc1ccc(S(=O)(=O)Nc2cccc3ccc(O)cc23)cc1 | -13.2% | -1.8% | -26.3% | 4.5% | . | .
Cc1ccc(C(=O)OCC(=O)Nc2cc(Cl)cc(Cl)c2)cc1 | . | . | -17.1% | . | . | .
O=C(CCn1c(=S)[nH]c2ccccc2c1=O)NCCc1ccccc1 | -1.7% | -7.7% | 13.1% | 26.2% | . | -31.0%
COc1ccccc1C(=O)NCc1ccc2c(c1)OCO2 | -12.9% | -2.9% | 1.7%[57.4 µM] | 31.8% | -35.0% | 0.6%
CCNC(=O)C1CCCN(C(=O)c2ccc(C)c(F)c2)CC1 (stereo not drawn) | . | -10.0% | -3.0% | . | . | .
CN(C)CCOC(c1ccc(Cl)cc1)c1ccccn1 (stereo not drawn) | -5.8% | 3.9% | 19.0% | 71.2% | -2.4% | 44.7µM*!
Cn1c(=O)c2c(ncn2CC(O)CO)n(C)c1=O (stereo not drawn) | 2.1% | 3.3% | 16.5% | 33.9% | 4.1% | -1.7%[59 µM]
Cc1ccc(C(=O)N/C(=C\c2ccc(-c3cc(Cl)ccc3Cl)o2)C(=O)NCc2cccnc2)cc1 | ? | -7.1% | 406.5% | 25.4% | 4.7% | 14.6%[0.0925 µM]
c1ccc(CCC2Cc3ccccc3N2)cc1 (stereo not drawn) | 56.2µM* | 2.4% | 7.4% | -9.8% | ? | -0.6%[0.501 µM]
C/C(=N\Nc1cccc(Cl)c1)C1(C)N(O)C(C)(C)C(c2ccco2)=[N+]1[O-] (stereo not drawn) | -26.5% | -0.3% | ? | 27.9% | -34.0% | 44.7µM*
CCCC[C@H]1CCCO[C@@](C(=O)NCc2ccccc2)(C(F)(F)F)C1 | 24.8% | . | . | 45.0% | . | .
O=C(CSCc1n[nH]c(=O)[nH]1)NCCOc1cccc(Oc2ccccc2)c1 | 3.2% | -5.0% | -9.2% | 20.6% | 5.1% | ?
COc1ccc(CCN(C)CCCN2CC(c3ccccc3)CC2=O)cc1OC (stereo not drawn) | 25.1µM* | ? | ? | -8.8% | ? | 50.1µM*
CCN(CC(=O)Nc1ccc(N2CCOCC2)cc1)Cc1nc2ccccc2c(=O)[nH]1 | -26.1% | -5.6% | -11.1% | 42.7% | -13.0%[57.1 µM] | -50.1%
COc1ccc(OC)c(CNc2ccc(F)c(Cl)c2)c1 | ? | -5.9% | -26.4% | -4.0% | ? | 50.1µM*
CCn1c(-c2ccc(C)cc2)n[nH]c1=S | 7.94µM* | -14.9% | ? | 16.4% | -23.8% | 1.26µM*
COc1cc(NC(=O)COC(=O)c2[nH]c(C)c(C(C)=O)c2C)cc(OC)c1 | -21.4% | -4.9% | 11.3% | -20.6% | . | .
